# Reference: PubChem BioAssay (NCATS)
# Several values for one entry are separate records, joined by “and”; a condition that tells them apart may be missing. Identical values can stand only once. Records with an inconclusive call do not appear. Entries that show only a call come without a potency. Some compounds were tested as several samples or in several runs, with calls that do not always agree. Activity calls are given as the source filed them. Unless noted, the call rests on the fitted dose curve; in most records, active means well fitted curve in the direction sought with a large enough effect; inconclusive means small, poorly fitted or top-dose-only effect, or another doubt; inactive means no such curve, though single readings can be large; an effect the other way counts as inactive or inconclusive.
# How the values were obtained:
# Papain (Carica papaya) = Papain (Carica papaya) (UniProt P00784); assay: Primary qHTS assay for inhibitors of the protease papain (AID 1645873);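 further: papain turnover of Z-FR-AMC read as the AMC fluorescence gain over 10 min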
# [1] = Primary qHTS for inhibitors of nuclear receptor binding SET domain protein 2 (NSD2) in an isogenic RCH-ACV NSD2 p.E1099K mutant (9B) (AID 1645876); further: nearly all actives have a fitted effect of over 70% in size; further: potency means the concentration at half of the fitted maximal effect
# [2] = Primary qHTS for inhibitors of nuclear receptor binding SET domain protein 2 (NSD2) in an RCH-ACV wild type WT cells (2C) (AID 1645877); further: nearly all actives have a fitted effect of over 70% in size; further: potency means the concentration at half of the fitted maximal effect
# [3] = target: Catechol O-methyltransferase (Homo sapiens) (UniProt P21964); assay: Confirmatory Screen for Target Class Profiling of Small Molecule Inhibitors of Methyltransferases (AID 1745852; calls by dose curve; further: potency means the concentration at half of the fitted maximal effect); conditions: MTase-Glo luminescence, SAH detection, recombinant enzyme; measured here: COMT max response; stronger effect = lower value
# [4] = target: Guanidinoacetate N-methyltransferase (Homo sapiens) (UniProt Q14353); assay: as above; conditions: MTase-Glo luminescence, SAH detection, recombinant enzyme; activity change, negative = inhibition: at 57.3 µM (top of the series) unless noted
# [5] = target: Rap guanine nucleotide exchange factor 3 (Homo sapiens) (UniProt O95398); assay: Confirmatory qHTS for antagonist of cAMP-regulated guanine nucleotide exchange factor 3 (EPAC1) (AID 1645880); further: nearly all actives have a fitted effect of over 55% in size
# Excerpt: Assay Provider (PI): Xiaodong Cheng Ph.D. The University of Texas Medical Branch, […], TX MLPCN Grant: NS066510 In multi-cellular eukaryotic organisms, the effects of cAMP are transduced by two ubiquitously-expressed intracellular cAMP receptors, the classic protein kinase A/cAMP-dependent protein kinase (PKA/cAPK) and the more recently discovered exchange protein directly activated by cAMP/cAMP-regulated guanine nucleotide exchange factor (EPAC/cAMP-GEF). Both PKA and EPAC are ubiquitously expressed in all tissues, and an increase in intracellular cAMP levels will lead to the activation of both PKA and EPAC. […] This qHTS will be used to screen the Molecular Libraries Small Molecule Repository (MLSMR) as a concentration-titration series using the NCGC unique quantitative screening (qHTS) platform to find activators for EPAC1. […] Activators are identified by monitoring the change in fluorescence signal as the exchanged free BODIPY-GDP has a reduced fluorescence compared to Rap1-bound BODIPY-GDP. […]
# Briefly, three uL of reagents (100 nM EPAC1, 250 nM RAP1B-BODIPY-GDP, 50 uM GDP) were dispensed into a 1536-well Greiner black solid-bottom medium binding assay plate. […] The assay plates were read at 5 minute intervals for 30 minutes in the ViewLux plate reader using 480nm excitation and 540nm emission filters. […]
# [6] = target: Rap guanine nucleotide exchange factor 3 (Homo sapiens) (UniProt O95398); assay: Confirmatory qHTS for agonist of cAMP-regulated guanine nucleotide exchange factor 3 (EPAC1) (AID 1645881);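 further: EPAC1 catalysed release of BODIPY-GDP from Rap1B seen as fluorescence loss; nearly all actives have a fitted effect of over 75% in size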
# [7] = target: Rap guanine nucleotide exchange factor 4 (Homo sapiens) (UniProt Q8WZA2); assay: Confirmatory qHTS for agonist of cAMP-regulated guanine nucleotide exchange factor 4 (EPAC2) (AID 1645884);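 further: nucleotide exchange releases bodipy-GDP from Rap1 and this lowers its fluorescence; nearly all actives have a fitted effect of over 65% in size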
# [8] = target: Rap guanine nucleotide exchange factor 4 (Homo sapiens) (UniProt Q8WZA2); assay: Confirmatory qHTS for antagonist of cAMP-regulated guanine nucleotide exchange factor 4 (EPAC2) (AID 1645885); further: nearly all actives have a fitted effect of over 25% in size
# [9] = target: N-terminal Xaa-Pro-Lys N-methyltransferase 1 (Homo sapiens) (UniProt Q9BV86); assay: Confirmatory qHTS for Inhibitors of N-terminal methyltransferase 1 (NTMT1): MTaseGlo Assay (AID 1645874); further: nearly all actives have a fitted effect of over 65% in size; further: potency means the concentration at half of the fitted maximal effect;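 on activity change, negative = inhibition: luminescence from SAH made as NTMT1 methylates SPKRIA peptide using SAM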
# Method in brief: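 qHTS format: NTMT1 125 nM, SAM 100 uM, peptide SPKRIA 1 uM final; 15 min compound preincubation, 30 min reaction at room temperature. MTase-Glo luminescence.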
# Chain of N-terminal Xaa-Pro-Lys N-methyltransferase 1 (Homo sapiens) (Q9BV86 whole entry, looked up): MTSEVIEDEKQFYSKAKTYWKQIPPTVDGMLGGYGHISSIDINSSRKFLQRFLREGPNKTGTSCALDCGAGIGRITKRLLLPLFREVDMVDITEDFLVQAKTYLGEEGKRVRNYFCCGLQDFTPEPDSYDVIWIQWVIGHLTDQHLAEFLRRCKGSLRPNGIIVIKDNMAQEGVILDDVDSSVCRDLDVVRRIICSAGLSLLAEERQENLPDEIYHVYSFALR
# Chain of Papain (Carica papaya) (P00784 whole entry, looked up, the tested form may be a part): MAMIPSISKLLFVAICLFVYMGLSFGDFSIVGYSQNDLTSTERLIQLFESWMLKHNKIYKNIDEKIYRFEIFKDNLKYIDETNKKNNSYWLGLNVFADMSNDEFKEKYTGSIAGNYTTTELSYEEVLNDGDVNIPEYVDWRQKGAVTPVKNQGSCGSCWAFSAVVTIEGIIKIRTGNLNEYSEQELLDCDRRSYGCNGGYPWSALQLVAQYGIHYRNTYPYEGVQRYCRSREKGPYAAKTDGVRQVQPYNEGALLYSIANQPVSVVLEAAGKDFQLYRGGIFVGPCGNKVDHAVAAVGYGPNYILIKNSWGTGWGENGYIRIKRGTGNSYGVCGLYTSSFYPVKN
# Chain of Catechol O-methyltransferase (Homo sapiens) (P21964 whole entry, looked up): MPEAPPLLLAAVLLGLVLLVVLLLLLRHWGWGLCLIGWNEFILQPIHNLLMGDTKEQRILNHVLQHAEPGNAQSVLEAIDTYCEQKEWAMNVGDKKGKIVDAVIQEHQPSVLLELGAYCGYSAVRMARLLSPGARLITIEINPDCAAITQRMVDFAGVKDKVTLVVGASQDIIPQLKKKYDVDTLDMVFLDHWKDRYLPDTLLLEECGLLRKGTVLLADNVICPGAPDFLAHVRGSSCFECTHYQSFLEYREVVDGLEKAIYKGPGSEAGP
# Chain of Rap guanine nucleotide exchange factor 3 (Homo sapiens) (O95398 whole entry, looked up): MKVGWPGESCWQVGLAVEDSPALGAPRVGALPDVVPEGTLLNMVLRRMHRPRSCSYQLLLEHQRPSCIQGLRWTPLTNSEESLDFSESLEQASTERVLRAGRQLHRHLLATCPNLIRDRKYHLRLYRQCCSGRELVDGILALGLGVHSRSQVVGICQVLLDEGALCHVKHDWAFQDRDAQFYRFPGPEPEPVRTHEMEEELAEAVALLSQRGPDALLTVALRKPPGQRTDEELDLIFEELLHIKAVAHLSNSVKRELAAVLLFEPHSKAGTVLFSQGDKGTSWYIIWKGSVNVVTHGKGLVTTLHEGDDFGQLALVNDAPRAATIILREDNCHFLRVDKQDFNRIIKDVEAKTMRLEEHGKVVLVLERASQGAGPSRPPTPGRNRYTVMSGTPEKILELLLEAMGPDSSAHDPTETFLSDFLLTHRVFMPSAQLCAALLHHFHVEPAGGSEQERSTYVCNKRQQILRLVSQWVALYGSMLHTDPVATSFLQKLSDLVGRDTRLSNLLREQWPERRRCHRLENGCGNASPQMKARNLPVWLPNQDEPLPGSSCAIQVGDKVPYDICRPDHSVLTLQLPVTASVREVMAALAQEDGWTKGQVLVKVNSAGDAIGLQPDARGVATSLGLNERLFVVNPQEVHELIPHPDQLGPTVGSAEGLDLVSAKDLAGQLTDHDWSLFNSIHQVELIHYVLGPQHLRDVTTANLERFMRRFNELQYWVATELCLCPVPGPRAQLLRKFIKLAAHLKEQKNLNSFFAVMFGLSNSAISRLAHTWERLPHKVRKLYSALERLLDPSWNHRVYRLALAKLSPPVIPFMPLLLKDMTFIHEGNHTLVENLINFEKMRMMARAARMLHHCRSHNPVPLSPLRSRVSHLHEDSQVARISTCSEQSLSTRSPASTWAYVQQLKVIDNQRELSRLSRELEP
# Chain of Rap guanine nucleotide exchange factor 4 (Homo sapiens) (Q8WZA2 whole entry, looked up): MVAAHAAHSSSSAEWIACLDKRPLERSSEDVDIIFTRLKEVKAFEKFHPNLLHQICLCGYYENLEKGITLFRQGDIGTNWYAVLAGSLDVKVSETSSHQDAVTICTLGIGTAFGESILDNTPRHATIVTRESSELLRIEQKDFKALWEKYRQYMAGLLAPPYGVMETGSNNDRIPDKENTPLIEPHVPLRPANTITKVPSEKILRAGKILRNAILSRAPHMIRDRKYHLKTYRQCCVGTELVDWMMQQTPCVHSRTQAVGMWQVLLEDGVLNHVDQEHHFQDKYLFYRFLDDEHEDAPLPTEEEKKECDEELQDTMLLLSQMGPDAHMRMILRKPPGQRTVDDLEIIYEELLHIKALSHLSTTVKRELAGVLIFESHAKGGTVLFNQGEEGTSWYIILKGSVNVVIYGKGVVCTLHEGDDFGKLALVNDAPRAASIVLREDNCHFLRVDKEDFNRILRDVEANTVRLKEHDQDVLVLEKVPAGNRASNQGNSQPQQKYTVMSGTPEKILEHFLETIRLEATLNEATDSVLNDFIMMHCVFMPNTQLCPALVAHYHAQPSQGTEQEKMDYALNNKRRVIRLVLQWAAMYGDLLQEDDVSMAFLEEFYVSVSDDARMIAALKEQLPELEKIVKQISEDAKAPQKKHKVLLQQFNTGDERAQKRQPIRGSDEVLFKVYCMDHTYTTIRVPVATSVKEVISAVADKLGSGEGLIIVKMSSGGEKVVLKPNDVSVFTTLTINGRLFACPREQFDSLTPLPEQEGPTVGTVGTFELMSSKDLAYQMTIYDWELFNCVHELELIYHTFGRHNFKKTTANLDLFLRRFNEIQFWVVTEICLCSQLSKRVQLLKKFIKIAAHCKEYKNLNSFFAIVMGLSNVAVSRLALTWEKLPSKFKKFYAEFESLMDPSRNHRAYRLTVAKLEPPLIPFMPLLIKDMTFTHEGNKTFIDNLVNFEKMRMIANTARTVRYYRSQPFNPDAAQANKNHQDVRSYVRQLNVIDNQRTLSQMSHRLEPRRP
smiles,measurement,setting,value
CC(C)OC(=O)C(C)(C)Oc1ccc(C(=O)c2ccc(Cl)cc2)cc1,outcome,Papain (Carica papaya),inactive
same,Potency,[1],inactive
same,Potency,[2],inactive
COc1ccc(Cc2nccc3cc(OC)c(OC)cc23)cc1OC,outcome,Papain (Carica papaya),inactive
same,activity,[3],-10.8%
same,"activity change, negative = inhibition",[4],-7.19%
CC(=O)c1ccc(S(=O)(=O)NC(=O)NC2CCCCC2)cc1,outcome,Papain (Carica papaya),inactive
same,Potency,[1],inactive
same,Potency,[2],inactive
CCN(CC)C(=O)c1ccc(O)c(OC)c1,outcome,Papain (Carica papaya),inactive
same,Potency,[1],inactive
same,Potency,[2],inactive
CC(C)(C)c1ccc(C(O)CCCN2CCC(C(O)(c3ccccc3)c3ccccc3)CC2)cc1 (configuration not stated),outcome,Papain (Carica papaya),inactive
NC(N)=Nc1nc(CSCC/C(N)=N/S(N)(=O)=O)cs1,outcome,Papain (Carica papaya),inactive
same,Potency,[1],inactive
same,Potency,[2],inactive
CC1(C)CCC2=C(O1)c1ccccc1C(=O)C2=O,outcome,Papain (Carica papaya),inactive
same,Potency,[1],13.2 µM (active)
same,Potency,[2],9.34 µM (active)
same,outcome,[5],inactive
same,outcome,[6],inactive
same,outcome,[7],inactive
same,outcome,[8],inactive
same,activity,[3],-19.8%
same,Potency,[4],9.68 µM (active)
O=c1cc(-c2ccc(O)cc2)oc2cc(O)cc(O)c12,outcome,Papain (Carica papaya),inactive
same,Potency,[1],5.9 µM (active)
same,Potency,[2],4.68 µM (active)
CC/C(=C(\c1ccccc1)c1ccc(OCCN(C)C)cc1)c1ccccc1,outcome,Papain (Carica papaya),inactive
same,Potency,[1],inactive
same,Potency,[2],17.1 µM (active)
COc1ccccc1N1CCN(CCCNc2cc(=O)n(C)c(=O)n2C)CC1,outcome,Papain (Carica papaya),inactive
same,Potency,[1],inactive
same,Potency,[2],inactive
NCCS,outcome,Papain (Carica papaya),inactive
same,Potency,[1],inactive
same,Potency,[2],inactive
CC(=O)CCCCn1c(=O)c2c(ncn2C)n(C)c1=O,outcome,Papain (Carica papaya),inactive
same,Potency,[1],inactive
same,Potency,[2],inactive
O=C(O)CCc1nc(-c2ccccc2)c(-c2ccccc2)o1,outcome,Papain (Carica papaya),inactive
same,Potency,[1],inactive
same,Potency,[2],inactive
O=c1c(-c2ccc(O)cc2)coc2cc(O)ccc12,outcome,Papain (Carica papaya),inactive
same,Potency,[9],inactive
COC(=O)[C@@H]1[C@H]2C[C@H]3c4[nH]c5ccccc5c4CCN3C[C@@H]2CC[C@@H]1O,outcome,Papain (Carica papaya),inactive
same,Potency,[1],inactive
same,Potency,[2],inactive
COc1cccc(-c2cc(=O)c3ccccc3o2)c1N,outcome,Papain (Carica papaya),inactive
same,Potency,[1],inactive
same,Potency,[2],inactive
Clc1ccc(Cn2c(CN3CCCC3)nc3ccccc32)cc1,outcome,Papain (Carica papaya),inactive
same,Potency,[2],inactive and 18.6 µM (active)
O=C1NCC2(CCN(CCc3ccccc3)CC2)O1,outcome,Papain (Carica papaya),inactive
same,Potency,[1],inactive
same,Potency,[2],inactive
Cc1cccc(C)c1OCC(C)N (configuration not stated),outcome,Papain (Carica papaya),inactive
same,Potency,[1],inactive
same,Potency,[2],inactive
CC(=O)N[C@@H](CS)C(=O)O,outcome,Papain (Carica papaya),inactive
same,Potency,[1],inactive
same,Potency,[2],inactive
CN(C)CCC(c1ccccc1)c1ccccn1 (configuration not stated),outcome,Papain (Carica papaya),inactive
same,Potency,[1],inactive
same,Potency,[2],inactive
Clc1ccc(C(c2ccc(Cl)cc2)n2cc[n+](CC(OCc3ccc(Cl)cc3Cl)c3ccc(Cl)cc3Cl)c2)cc1 (configuration not stated),outcome,Papain (Carica papaya),inactive
same,Potency,[1],5.25 µM (active)
same,Potency,[2],5.25 µM (active)
C[N+](C)(C)CCCCCC[N+](C)(C)C,outcome,Papain (Carica papaya),inactive
same,Potency,[1],inactive
same,Potency,[2],inactive
O=C(NCCN1CCOCC1)c1ccc(Cl)cc1,outcome,Papain (Carica papaya),inactive
same,Potency,[1],inactive
same,Potency,[2],inactive
CCN(CC)CCOC(=O)c1ccc(N)cc1,outcome,Papain (Carica papaya),inactive
same,Potency,[1],inactive
same,Potency,[2],inactive
CCn1cc(C(=O)O)c(=O)c2ccc(C)nc21,outcome,Papain (Carica papaya),inactive
O=C1NC(=O)C(c2ccccc2)(c2ccccc2)N1,outcome,Papain (Carica papaya),inactive
same,Potency,[1],inactive
same,Potency,[2],inactive
CCN1CCC[C@H]1CNC(=O)c1cc(S(N)(=O)=O)ccc1OC,outcome,Papain (Carica papaya),inactive
same,Potency,[1],inactive
same,Potency,[2],inactive
CCCCC1C(=O)N(c2ccccc2)N(c2ccccc2)C1=O,outcome,Papain (Carica papaya),inactive
same,Potency,[1],inactive
same,Potency,[2],inactive
CC1=C(/C=C/C(C)=C/C=C/C(C)=C/C(=O)Nc2ccc(O)cc2)C(C)(C)CCC1,outcome,Papain (Carica papaya),inactive
same,Potency,[1],1.88 µM (active) and 2.95 µM (active)
same,Potency,[2],1.88 µM (active) and 2.95 µM (active)
CCCNC(=O)NS(=O)(=O)c1ccc(Cl)cc1,outcome,Papain (Carica papaya),inactive
same,Potency,[1],inactive
same,Potency,[2],inactive
CC(C)NCC(O)COc1cccc2[nH]ccc12 (configuration not stated),outcome,Papain (Carica papaya),inactive
same,Potency,[1],inactive
same,Potency,[2],inactive
CNC(=O)c1ccc2cc(C3(O)CCn4cncc43)ccc2c1 (configuration not stated),Potency,[1],inactive
same,Potency,[2],inactive
Cc1c(NC(=O)c2ccc(C(C)(C)C)cc2)cccc1-c1cn(C)c(=O)c(Nc2ccc(C(=O)N3CCOCC3)cc2)n1,Potency,[1],inactive
O=C(Nc1ccccc1-c1cn2c(CN3CCNCC3)csc2n1)c1cnc2ccccc2n1,Potency,[9],33.9 µM (active)
same,Potency,[1],20.5 µM (active) and 7.42 µM (active)
same,Potency,[2],4.09 µM (active) and 6.61 µM (active)
same,activity,[3],-38.1%
same,Potency,[4],15.3 µM (active)
COc1cc(Nc2ncc(F)c(Nc3ccc4c(n3)NC(=O)C(C)(C)O4)n2)cc(OC)c1OC,Potency,[9],inactive
same,Potency,[1],817 nM (active) and 4.61 µM (active)
same,Potency,[2],1.03 µM (active) and 5.17 µM (active)
